# Source: ChEMBL document CHEMBL1961873, “Compounds: GSK PKIS; Assays: Nanosyn kinase panel” (2012)
# “And” between values parts separate entries of the source, which are not always exact repeats. Equal entries are not always repeated.
# What was measured:
# [1] = target: Tyrosine-protein kinase SYK (Homo sapiens) (UniProt P43405); settings: at 1 µM
# [2] = target: T1, Tyrosine-protein kinase Tec (Homo sapiens) (UniProt P42680); settings: at 0.1 µM
# T1 sequence (whole entry): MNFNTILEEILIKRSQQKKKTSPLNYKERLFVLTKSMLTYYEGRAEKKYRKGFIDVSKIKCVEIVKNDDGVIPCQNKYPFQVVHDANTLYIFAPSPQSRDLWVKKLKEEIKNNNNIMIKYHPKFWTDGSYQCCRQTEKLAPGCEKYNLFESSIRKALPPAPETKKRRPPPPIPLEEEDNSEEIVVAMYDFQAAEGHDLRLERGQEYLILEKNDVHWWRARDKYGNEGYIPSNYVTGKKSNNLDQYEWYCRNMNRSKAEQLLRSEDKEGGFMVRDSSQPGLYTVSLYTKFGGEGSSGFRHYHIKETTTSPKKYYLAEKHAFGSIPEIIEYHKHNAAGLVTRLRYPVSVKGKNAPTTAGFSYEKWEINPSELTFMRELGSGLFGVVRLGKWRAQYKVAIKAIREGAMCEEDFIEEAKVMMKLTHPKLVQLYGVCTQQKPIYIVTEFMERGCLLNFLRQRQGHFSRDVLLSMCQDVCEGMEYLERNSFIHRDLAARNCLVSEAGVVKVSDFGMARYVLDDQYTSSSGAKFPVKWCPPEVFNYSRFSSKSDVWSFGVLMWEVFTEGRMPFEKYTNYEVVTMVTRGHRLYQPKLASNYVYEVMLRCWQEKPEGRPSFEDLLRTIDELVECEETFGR
# [3] = target: T1, Tyrosine-protein kinase Tec (Homo sapiens); settings: at 1 µM
# [4] = target: Angiopoietin-1 receptor (Homo sapiens) (UniProt Q02763); settings: at 0.1 µM
# Chain of Angiopoietin-1 receptor (Homo sapiens) (Q02763 whole entry): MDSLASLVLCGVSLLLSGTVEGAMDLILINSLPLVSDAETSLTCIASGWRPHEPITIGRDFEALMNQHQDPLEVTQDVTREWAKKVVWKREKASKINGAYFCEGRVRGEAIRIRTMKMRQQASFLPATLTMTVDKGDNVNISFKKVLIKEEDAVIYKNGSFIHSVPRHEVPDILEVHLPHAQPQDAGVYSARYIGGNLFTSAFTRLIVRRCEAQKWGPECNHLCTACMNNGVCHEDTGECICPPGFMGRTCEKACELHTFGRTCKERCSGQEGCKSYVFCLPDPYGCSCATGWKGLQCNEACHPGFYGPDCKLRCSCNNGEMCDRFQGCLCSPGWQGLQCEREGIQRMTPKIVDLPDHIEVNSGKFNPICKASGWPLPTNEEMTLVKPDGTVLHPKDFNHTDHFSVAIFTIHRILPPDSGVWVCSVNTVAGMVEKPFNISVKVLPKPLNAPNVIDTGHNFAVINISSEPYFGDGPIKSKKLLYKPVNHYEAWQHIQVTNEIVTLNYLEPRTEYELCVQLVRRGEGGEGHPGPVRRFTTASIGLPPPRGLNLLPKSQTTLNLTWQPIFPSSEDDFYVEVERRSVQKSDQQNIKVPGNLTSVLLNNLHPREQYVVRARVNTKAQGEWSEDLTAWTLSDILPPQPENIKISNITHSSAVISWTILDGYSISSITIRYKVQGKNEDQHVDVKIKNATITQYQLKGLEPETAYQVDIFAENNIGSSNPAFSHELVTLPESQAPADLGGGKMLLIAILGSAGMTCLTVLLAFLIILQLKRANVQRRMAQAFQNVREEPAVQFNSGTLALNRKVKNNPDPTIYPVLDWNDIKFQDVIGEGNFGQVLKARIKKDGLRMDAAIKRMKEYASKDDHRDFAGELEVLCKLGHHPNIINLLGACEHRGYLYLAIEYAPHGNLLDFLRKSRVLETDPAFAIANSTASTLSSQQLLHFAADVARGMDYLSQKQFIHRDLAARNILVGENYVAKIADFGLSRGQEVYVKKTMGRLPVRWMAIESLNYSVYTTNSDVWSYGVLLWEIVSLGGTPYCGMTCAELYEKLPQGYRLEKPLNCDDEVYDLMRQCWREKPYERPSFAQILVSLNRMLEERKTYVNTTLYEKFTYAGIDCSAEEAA
# [5] = target: Angiopoietin-1 receptor (Homo sapiens) (UniProt Q02763); settings: at 1 µM
# [6] = target: T2, Non-receptor tyrosine-protein kinase TNK1 (Homo sapiens) (UniProt Q13470); settings: at 0.1 µM
# T2 sequence (whole entry): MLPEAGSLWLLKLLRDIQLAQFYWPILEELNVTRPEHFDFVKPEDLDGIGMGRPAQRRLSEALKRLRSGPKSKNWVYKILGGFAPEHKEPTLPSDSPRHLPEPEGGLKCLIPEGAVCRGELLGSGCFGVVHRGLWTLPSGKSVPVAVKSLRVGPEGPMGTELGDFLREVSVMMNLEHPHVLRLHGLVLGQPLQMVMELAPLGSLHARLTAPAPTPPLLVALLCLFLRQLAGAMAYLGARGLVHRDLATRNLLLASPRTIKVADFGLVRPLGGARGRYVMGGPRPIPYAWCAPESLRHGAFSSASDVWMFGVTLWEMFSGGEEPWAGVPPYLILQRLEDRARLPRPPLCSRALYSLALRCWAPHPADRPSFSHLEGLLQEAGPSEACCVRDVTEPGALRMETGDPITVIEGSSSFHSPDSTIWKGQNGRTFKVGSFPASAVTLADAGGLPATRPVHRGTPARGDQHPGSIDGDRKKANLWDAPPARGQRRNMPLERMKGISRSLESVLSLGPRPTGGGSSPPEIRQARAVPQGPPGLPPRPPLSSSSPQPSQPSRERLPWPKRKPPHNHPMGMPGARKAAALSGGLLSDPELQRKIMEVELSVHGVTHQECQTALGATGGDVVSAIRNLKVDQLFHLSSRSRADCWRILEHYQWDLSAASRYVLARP
# [7] = target: T2, Non-receptor tyrosine-protein kinase TNK1 (Homo sapiens); settings: at 1 µM
# [8] = target: Activated CDC42 kinase 1 (Homo sapiens) (UniProt Q07912); settings: at 0.1 µM
# [9] = target: Activated CDC42 kinase 1 (Homo sapiens) (UniProt Q07912); settings: at 1 µM
# [10] = target: High affinity nerve growth factor receptor (Homo sapiens) (UniProt P04629); settings: at 0.1 µM
# Chain of High affinity nerve growth factor receptor (Homo sapiens) (P04629 33-796 limits assumed): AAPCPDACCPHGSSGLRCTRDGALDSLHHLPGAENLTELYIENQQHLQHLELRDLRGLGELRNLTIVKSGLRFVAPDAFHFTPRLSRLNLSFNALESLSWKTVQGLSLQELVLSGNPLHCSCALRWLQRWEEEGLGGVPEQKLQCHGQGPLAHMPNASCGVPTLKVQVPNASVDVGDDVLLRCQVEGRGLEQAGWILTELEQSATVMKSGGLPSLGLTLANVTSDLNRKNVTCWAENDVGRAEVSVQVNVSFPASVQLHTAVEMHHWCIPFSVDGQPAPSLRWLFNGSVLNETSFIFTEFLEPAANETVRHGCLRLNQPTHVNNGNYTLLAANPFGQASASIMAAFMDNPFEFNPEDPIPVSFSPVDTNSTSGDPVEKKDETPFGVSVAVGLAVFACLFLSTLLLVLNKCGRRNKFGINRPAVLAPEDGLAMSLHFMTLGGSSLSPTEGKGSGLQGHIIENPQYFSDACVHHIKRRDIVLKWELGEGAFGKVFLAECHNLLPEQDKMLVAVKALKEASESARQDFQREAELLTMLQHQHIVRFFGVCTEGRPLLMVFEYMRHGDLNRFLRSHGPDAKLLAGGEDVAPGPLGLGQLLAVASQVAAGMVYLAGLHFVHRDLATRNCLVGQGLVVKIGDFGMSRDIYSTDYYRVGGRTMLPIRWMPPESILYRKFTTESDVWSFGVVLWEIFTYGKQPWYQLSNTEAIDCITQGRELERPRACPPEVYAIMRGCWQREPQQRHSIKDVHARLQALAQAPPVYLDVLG
# [11] = target: High affinity nerve growth factor receptor (Homo sapiens) (UniProt P04629); settings: at 1 µM
# [12] = target: BDNF/NT-3 growth factors receptor (Homo sapiens) (UniProt Q16620); settings: at 0.1 µM
# Chain of BDNF/NT-3 growth factors receptor (Homo sapiens) (Q16620 32-822 limits assumed): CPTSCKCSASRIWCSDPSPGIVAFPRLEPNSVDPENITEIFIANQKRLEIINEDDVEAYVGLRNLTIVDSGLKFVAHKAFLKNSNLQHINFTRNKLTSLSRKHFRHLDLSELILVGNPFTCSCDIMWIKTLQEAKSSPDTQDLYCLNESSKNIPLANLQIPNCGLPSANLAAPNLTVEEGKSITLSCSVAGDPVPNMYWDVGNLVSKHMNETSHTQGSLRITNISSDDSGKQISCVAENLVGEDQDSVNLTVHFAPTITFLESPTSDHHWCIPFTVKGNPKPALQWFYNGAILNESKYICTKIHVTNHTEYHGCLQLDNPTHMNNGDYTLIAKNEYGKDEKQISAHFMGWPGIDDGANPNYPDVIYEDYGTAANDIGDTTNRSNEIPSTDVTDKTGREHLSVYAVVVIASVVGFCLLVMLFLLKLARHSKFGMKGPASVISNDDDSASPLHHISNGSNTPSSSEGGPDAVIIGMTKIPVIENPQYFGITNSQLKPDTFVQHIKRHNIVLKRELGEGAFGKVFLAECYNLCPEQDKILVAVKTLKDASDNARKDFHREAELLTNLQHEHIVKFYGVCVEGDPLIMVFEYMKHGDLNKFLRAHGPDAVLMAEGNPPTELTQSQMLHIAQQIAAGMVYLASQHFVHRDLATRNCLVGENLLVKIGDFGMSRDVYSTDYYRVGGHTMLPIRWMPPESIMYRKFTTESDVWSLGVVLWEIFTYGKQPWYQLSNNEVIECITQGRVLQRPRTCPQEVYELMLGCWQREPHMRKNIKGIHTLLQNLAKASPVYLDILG
# [13] = target: BDNF/NT-3 growth factors receptor (Homo sapiens) (UniProt Q16620); settings: at 1 µM
# [14] = target: NT-3 growth factor receptor (Homo sapiens) (UniProt Q16288); settings: at 0.1 µM
# Chain of NT-3 growth factor receptor (Homo sapiens) (Q16288 32-839 limits assumed): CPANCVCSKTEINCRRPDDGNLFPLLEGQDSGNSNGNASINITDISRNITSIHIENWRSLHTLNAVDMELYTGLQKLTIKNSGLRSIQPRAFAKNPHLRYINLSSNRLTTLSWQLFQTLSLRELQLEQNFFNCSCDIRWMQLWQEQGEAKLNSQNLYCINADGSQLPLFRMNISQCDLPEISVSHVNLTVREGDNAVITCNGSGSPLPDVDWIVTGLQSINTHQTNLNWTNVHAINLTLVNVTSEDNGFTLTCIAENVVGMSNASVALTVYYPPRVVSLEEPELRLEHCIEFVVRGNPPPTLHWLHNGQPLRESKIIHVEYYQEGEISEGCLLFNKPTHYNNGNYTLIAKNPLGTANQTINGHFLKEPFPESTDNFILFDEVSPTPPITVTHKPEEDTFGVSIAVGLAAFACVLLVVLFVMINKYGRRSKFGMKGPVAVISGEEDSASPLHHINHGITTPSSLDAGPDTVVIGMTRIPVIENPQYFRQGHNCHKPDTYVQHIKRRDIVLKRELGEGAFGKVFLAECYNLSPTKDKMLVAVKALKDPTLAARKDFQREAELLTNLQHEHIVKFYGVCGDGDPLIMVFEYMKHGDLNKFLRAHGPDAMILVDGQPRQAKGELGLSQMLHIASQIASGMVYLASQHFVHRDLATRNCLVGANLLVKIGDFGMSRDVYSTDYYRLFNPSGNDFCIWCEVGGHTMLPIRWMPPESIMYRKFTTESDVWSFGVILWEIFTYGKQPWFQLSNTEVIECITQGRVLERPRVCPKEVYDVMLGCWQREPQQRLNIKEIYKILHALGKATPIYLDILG
# [15] = target: NT-3 growth factor receptor (Homo sapiens) (UniProt Q16288); settings: at 1 µM
# [16] = target: T3, Tyrosine-protein kinase TXK (Homo sapiens) (UniProt P42681); settings: at 0.1 µM
# T3 sequence (whole entry): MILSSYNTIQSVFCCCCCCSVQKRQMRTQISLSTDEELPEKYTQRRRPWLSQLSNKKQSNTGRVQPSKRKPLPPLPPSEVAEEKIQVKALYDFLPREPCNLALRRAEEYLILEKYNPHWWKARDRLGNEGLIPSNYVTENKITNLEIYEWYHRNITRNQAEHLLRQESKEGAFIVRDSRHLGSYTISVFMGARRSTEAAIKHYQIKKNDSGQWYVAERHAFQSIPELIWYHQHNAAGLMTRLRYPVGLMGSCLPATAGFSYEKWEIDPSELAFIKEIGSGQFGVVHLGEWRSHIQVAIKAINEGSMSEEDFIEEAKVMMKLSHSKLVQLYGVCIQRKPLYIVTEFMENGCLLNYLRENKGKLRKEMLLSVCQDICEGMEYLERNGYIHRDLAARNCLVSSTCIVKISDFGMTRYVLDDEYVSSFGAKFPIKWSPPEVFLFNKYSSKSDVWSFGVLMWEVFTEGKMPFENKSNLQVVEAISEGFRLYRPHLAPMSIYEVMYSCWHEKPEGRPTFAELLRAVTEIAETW
# [17] = target: T3, Tyrosine-protein kinase TXK (Homo sapiens); settings: at 1 µM
# [18] = target: Non-receptor tyrosine-protein kinase TYK2 (Homo sapiens) (UniProt P29597); settings: at 0.1 µM;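 also: each value is a mean of the inhibition readings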
# Chain of Non-receptor tyrosine-protein kinase TYK2 (Homo sapiens) (P29597 whole entry): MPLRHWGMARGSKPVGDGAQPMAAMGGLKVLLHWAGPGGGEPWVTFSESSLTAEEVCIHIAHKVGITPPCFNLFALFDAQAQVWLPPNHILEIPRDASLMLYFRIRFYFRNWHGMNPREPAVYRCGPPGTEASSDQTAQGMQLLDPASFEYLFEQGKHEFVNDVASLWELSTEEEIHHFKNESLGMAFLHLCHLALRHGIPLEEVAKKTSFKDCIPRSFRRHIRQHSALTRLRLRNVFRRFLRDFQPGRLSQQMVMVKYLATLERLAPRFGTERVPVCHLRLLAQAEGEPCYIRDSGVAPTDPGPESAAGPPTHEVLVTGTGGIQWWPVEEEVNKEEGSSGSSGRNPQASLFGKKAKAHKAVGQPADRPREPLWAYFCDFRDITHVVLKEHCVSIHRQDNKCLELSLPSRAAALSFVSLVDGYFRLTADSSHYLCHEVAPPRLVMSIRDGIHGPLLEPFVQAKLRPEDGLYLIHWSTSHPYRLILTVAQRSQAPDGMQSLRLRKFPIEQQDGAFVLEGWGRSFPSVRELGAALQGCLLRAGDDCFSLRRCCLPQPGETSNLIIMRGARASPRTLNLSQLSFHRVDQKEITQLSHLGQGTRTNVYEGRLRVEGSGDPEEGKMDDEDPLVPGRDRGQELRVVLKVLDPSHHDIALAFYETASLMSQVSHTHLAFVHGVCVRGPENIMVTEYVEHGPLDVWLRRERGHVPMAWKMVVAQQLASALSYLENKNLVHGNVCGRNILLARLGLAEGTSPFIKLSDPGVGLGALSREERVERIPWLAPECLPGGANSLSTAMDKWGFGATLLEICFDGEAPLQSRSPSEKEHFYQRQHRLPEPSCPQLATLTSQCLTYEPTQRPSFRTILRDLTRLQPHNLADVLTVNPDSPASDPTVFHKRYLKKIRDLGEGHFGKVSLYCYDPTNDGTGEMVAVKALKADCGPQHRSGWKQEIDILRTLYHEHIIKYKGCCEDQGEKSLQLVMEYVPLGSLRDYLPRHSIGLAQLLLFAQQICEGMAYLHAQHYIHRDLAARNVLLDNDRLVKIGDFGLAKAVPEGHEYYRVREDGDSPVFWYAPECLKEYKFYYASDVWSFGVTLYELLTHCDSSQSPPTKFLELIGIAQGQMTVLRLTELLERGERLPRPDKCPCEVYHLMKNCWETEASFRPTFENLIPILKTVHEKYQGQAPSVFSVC
# [19] = target: T4, Dual specificity protein kinase TTK (Homo sapiens) (UniProt P33981); settings: at 1 µM;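 also: reported figures are mean TTK inhibition at 1 µM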
# T4 sequence (whole entry): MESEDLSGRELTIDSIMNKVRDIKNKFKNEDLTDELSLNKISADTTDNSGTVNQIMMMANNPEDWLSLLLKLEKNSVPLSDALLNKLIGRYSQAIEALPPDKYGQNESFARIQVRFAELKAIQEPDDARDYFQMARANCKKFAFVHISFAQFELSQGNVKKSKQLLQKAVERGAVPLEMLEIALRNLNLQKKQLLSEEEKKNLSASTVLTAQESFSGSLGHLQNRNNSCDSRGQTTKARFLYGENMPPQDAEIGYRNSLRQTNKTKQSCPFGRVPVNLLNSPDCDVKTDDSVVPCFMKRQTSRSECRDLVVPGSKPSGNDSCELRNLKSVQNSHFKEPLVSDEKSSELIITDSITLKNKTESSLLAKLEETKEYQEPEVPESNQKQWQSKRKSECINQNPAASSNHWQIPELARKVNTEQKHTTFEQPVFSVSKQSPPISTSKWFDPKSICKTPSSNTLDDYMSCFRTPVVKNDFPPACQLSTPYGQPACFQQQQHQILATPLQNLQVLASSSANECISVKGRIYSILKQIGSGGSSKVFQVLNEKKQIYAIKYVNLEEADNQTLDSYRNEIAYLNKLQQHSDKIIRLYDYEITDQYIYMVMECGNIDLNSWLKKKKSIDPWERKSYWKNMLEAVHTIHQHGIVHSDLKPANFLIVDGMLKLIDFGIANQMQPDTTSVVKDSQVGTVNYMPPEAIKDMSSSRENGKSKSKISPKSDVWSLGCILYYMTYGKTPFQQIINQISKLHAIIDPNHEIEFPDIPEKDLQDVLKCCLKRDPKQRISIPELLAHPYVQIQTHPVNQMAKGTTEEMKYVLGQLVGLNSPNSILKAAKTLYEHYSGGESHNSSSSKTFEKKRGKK
# [20] = target: T5, Aurora kinase A (Homo sapiens) (UniProt O14965); settings: at 0.1 µM;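 also: each reported value is a mean percent inhibition of Aurora-A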
# T5 sequence (whole entry): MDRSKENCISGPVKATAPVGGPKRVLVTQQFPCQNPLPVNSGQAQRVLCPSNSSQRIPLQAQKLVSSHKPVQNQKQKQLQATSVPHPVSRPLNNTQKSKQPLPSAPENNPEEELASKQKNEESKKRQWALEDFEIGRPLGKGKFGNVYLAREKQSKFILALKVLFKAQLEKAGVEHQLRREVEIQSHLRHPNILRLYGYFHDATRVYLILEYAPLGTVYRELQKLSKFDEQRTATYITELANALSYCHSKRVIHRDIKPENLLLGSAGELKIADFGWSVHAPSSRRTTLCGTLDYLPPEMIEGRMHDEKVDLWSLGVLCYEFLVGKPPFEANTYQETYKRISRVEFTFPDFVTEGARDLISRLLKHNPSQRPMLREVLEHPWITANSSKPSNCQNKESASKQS
Structure (SMILES),inhibition [1] [%],inhibition [2],inhibition [3],inhibition [4],inhibition [5],inhibition [6],inhibition [7],inhibition [8],inhibition [9],inhibition [10],inhibition [11],inhibition [12],inhibition [13],inhibition [14],inhibition [15],inhibition [16],inhibition [17],inhibition [18],inhibition [19],inhibition [20]
Cc1ccc(-c2cc3c(NC(=O)C4CC4)ncnc3o2)cc1,-1.6,5.2%,13.1%,3.09%,4.4%,3.37%,6.56%,1.58%,4.37%,4.74%,1.15%,1.73%,4.58%,2.91%,4.4%,3.92%,8.76%,-1.91%,10.2%,3.75%
CCS(=O)(=O)c1ccc(OC)c(Nc2ncc(-c3cccc(F)c3)o2)c1,1.66,9.86%,37.2%,4.21%,14.1%,27.4%,76.5%,2.97%,13.2%,6.84%,42.8%,10%,47.2%,12%,48.1%,17.2%,56%,-0.94%,8.85%,7.01%
FC(F)(F)CNc1nccc(-c2cnn3ncccc23)n1,-3.33,0.22%,2.62%,1.95%,3.61%,0.51%,4.99%,0.71%,-0.17%,-0.41%,2.2%,0.64%,-0.08%,0.73%,0.22%,-0.11%,1.8%,-4.86%,8.83%,2.68%
CN1CCC(n2cnc(-c3ccc(F)cc3)c2-c2ccnc(NCCO)n2)CC1,-1.12,6.05%,5.09%,1.8%,3.36%,4.89%,10.8%,1.7%,2.83%,2.11%,2.02%,2.35%,6.67%,4.76%,5.91%,2.5%,2.52%,-3.21%,2.05%,1.7%
Nc1ncnc2occ(-c3ccc(NC(=O)Nc4cc(C(F)(F)F)ccc4F)cc3)c12,-9.91,3.07% and -2.99%,5.25% and -1.81%,63.7% and 59.4%,79% and 80.6%,10.7% and 2.54%,50% and 25.8%,1.25% and -0.32%,2.06% and -0.97%,57.1% and 36.6%,89.2% and 97%,54.8% and 40.6%,90.7% and 88.5%,52.9% and 39.5%,92.8% and 85.3%,3.14% and 1.59%,5.09% and 0.12%,-1.29% and 0.57%,21.4% and 7.71%,3.16% and -1.11%
O=C1Nc2ccccc2/C1=C1\CCc2cc(O)ccc21,-3.48,5.96%,10.2%,4.53%,7.58%,11.5%,45.2%,0.75%,1.9%,18.6%,70.6%,28.6%,78%,28%,77.5%,2.88%,8.68%,-2.35%,31.4%,8.42%
COc1ccccc1-c1cc(/C=C2\C(=O)Nc3ncc(Br)cc32)cc(Br)c1O,-0.96,4.41%,10.3%,4.42%,6.14%,40.2%,80.4%,1.04%,0.66%,9.43%,61.7%,38.7%,89.2%,41.7%,93.9%,3.05%,6.65%,-5.9%,9.88%,13.4%
